High-throughput results: PubChem BioAssay, National Center for Advancing Translational Sciences (NCATS)
Pin1 inh: qHTS Assay to Find Inhibitors of Pin1; Peptidyl-prolyl cis-trans isomerase NIMA-interacting 1 (Homo sapiens), Q13526; Pin1 FP peptide displacement, HiFluor488, 10 min; Potency, µM (series often up to 115 µM), inactives show at the highest dose activity, negative = inhibition, actives largely listed as inhibitors; 390,000 tested, 0.009% active; AID 504891, 2011; active = well fitted inhibition curve with a large enough effect in the polarisation, with a control signal flat, not every such curve was filed as active; inconclusive = small, poorly fitted or top-dose-only effect, or effect the other way, or a change in a side signal; inactive = no such curve, though single readings can be large or run the other way; the % refers to the polarisation; also: % is scaled to controls: 0 for no effect and ±100 for the full control effect
Target sequence (Q13526 whole entry, looked up): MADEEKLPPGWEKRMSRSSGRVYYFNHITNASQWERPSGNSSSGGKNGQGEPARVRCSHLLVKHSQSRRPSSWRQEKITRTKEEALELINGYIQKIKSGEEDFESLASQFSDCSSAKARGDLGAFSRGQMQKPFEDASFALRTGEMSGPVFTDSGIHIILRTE
Nrf2 block: Nrf2 qHTS screen for inhibitors; A549 ARE-Fluc reporter, luciferase luminescence, 18-24 h; Potency, µM (titrated, usually from 46 µM), for the others: at the highest dose activity change, negative = inhibition, most hits filed as inhibitors; 360,000 tested, 2.1% active; also: % is scaled to controls: 0 for no effect and ±100 for the full control effect; nearly all actives have a fitted effect of over 60% in size
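Quantitative HTS in A549 cells stably bearing an antioxidant response element-firefly luciferase construct. Inhibition of Nrf2-driven transcription was scored by luminescence after 18-24 h of compound exposure at 37 °C.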
A549 tox: Nrf2 qHTS screen for inhibitors: counterscreen for cytotoxicity | A549 ARE-Fluc cells, CellTiter-Fluor viability, 18-24 h | AID 504648, 2011 | Potency, µM (doses to about 46 µM), for the others: at the top dose activity change, negative = cytotoxicity, most hits filed as inhibitors | 390,000 tested, 0.16% active; also: % is scaled to controls: 0 for no effect and ±100 for the full control effect
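Cytotoxicity counterscreen: CellTiter-Fluor fluorescence was measured in A549 ARE_Fluc cells after 18-24 h of compound exposure in a concentration series. The subsequent BugLite luminescent read reports ARE-luciferase activity.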
Nrf2 activator: qHTS of Nrf2 Activators. AREc32 ARE-luciferase reporter (MCF7-derived line), luminescence, 24 h. Potency, µM (series often up to 46.1 µM), without a hit: top-dose activation, usual class: activators. 410,000 tested, 0.31% active; also: % of control where 0% means no effect; nearly all actives have a fitted effect of over 65% in size
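Luciferase luminescence (Steady-Glo, 30 min at room temperature) served as the read-out of ARE activation in AREc32 cells treated with compounds for 24 hr at 37 deg C.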
Starred values were filed as active, the others as inactive; ? = inconclusive; . = no result given; [ ] = remark or other dose. The list is not random: actives were taken first. Their share in the collection is about 2.2%. Unless noted, calls follow the shape of the dose curve; as a rule, active = well fitted curve in the direction sought with a large enough effect; inconclusive = small, poorly fitted or top-dose-only effect, or another doubt; inactive = no such curve, though single readings can be large; an effect the other way counts as inactive or inconclusive. Potency is read from the fitted curve at half-maximal effect.

SMILES	Pin1 inh	Nrf2 block	A549 tox	Nrf2 activator
O=C(Nc1ccc2c(c1)OCCO2)c1ccc2ccccc2n1	-4%	?	-10%	7.9µM*
COc1ccc(NC(=O)COc2ccc(N(C)S(=O)(=O)c3ccc(C)cc3)cc2)cc1	2%	?	-10%	4%
Cc1cc(F)ccc1-n1nnc(C(N)=O)c1C	-1%	-9%	-11%	-1%
COc1ccc(SCC(Cc2ccccc2)N2CCN(CC(C)C)CCC2=O)cc1 (stereo not drawn)	5%	15%	-18%	.
COc1cccc(-c2ccc3ncnc(NCc4ccc5c(c4)OCO5)c3c2)c1	?	16µM*	-19%	0%
CCNC(=O)c1cnc2sc(N3CCC(C)CC3)nn2c1=O	8%	?	8%	0%
Cc1c(P(=S)(c2ccccc2)c2ccccc2)c2ccccc2n1CCCc1ccccc1	-3%	5%	4%	.
CC1=C(C(=O)Nc2ccccc2)C(c2ccccn2)n2nc(SCc3ccccc3)nc2N1 (stereo not drawn)	12%	-13%[9.27 µM]	5%	-1%
Nc1nc(CSC(=S)N2CCN(c3ccccc3)CC2)nc(Nc2ccc(F)cc2)n1	11%	21µM*	-3%	4%
Cc1ccc(OCC(=O)N/N=C/c2ccc([N+](=O)[O-])o2)cc1	-9%	21µM*	-25%	4%
O=C(Nc1ccccc1C(=O)N/N=C/c1ccco1)c1ccc(F)cc1	-8%	3%	8%	2.8µM*
C=CC(=O)Nc1cccc(N(C)c2ccnc(Nc3ccc(N4CCN(C)CC4)cc3)n2)c1	?	?	1µM*	6%
CC1CCN(C(=O)CCC(=O)N2CC(C)Oc3ccccc32)CC1 (stereo not drawn)	1%	-20%	-11%	-1%
CCOC(=O)C1=C(CN(C)Cc2ccccc2)NC(=O)NC1c1ccc(OC(C)C)cc1 (stereo not drawn)	1%	26µM*	-13%	1%
CCOc1ccc(N(CC(=O)Nc2cccc(Cl)c2)S(=O)(=O)c2c(C)noc2C)cc1	?	23µM*	?	0%
COc1ccccc1-c1ccc(/C=C2\C=CC(=O)O2)o1	?	1%	1%	16µM*
COc1ccc(O)c(/C=N/NC(=O)c2ccc(CSc3nc(C)cc(C)n3)cc2)c1	?	9.2µM*	-13%	4%
CCN1CCN(C(=O)c2cc3ccc(OC)cc3[nH]2)CC1	-5%	?	-5%	0%
COc1ccc(NC(=O)c2cc3n(n2)C(C(F)(F)F)CC(c2ccc4c(c2)OCO4)N3)cc1OC (stereo not drawn)	8%	23µM*	-26%	0%
CCc1cccc(CC)c1NC(=S)NCCc1c(C)[nH]c2ccc(C)cc12	8%	16µM*	-17%	-2%
Cc1ccc(C)c(NC(=S)NC(NC(=O)N(C)C)C(Cl)(Cl)Cl)c1 (stereo not drawn)	0%	?	1%	0%
Cc1csc(-c2coc3cc(O)cc(C)c3c2=O)n1	12%	?	1%	10µM*
CCn1cc(C(=O)N2CCCC2)c(=O)c2cc(S(=O)(=O)N3CCC(C)CC3)ccc21	-1%	-6%	-3%	0%
O=C(NC(=S)Nc1cccc2cccnc12)c1ccccc1	-2%	?	-2%	4.5µM*
CCOC(=O)C(CC)Sc1ccc2nnc(-c3ccc(F)cc3)n2n1 (stereo not drawn)	-1%	1%	2%	.
SMILES	Pin1 inh	Nrf2 block	A549 tox	Nrf2 activator
Cc1[nH]n(-c2ccc(Cl)cc2)c(=O)c1C(=O)c1ccccc1	-5%	21µM*	?	3%
Nc1c(N(CCC2=CCCCC2)C(=O)Cc2ccc(F)cc2)c(=O)[nH]c(=O)n1Cc1ccccc1	15%	?	-11%	3%
Cc1cc(C)nc(SCCC(=O)Nc2ccccc2Cl)n1	0%	12µM*	0%	0%
COc1ccc(C2C(C(N)=O)=C(C)Nc3nc(SCc4ccccc4Cl)nn32)cc1OC (stereo not drawn)	6%	-2%[9.27 µM]	-2%	0%
COc1cccc(N2CCN(C(=O)C3CCCN(S(=O)(=O)c4cccc5nsnc45)C3)CC2)c1 (stereo not drawn)	19%	16µM*	-10%	0%
O=c1oc(CCCO)cc2ccc(C#Cc3ccsc3)cc12	-4%	5%	-5%	?
Cc1sc2ncnc(SCc3ccco3)c2c1C	-2%	-9%	9%	3.2µM*
Cc1cccc(S(=O)(=O)NC2CCN(C#N)C2)c1 (stereo not drawn)	4%	-6%	-1%	.
CC(C)c1cc(C(C)C)c(S(=O)(=O)Nc2cccc3cccnc23)c(C(C)C)c1	1%	?	11%	.
CC(C)(C)n1nnnc1C(c1ccc(C(F)(F)F)cc1)N(Cc1ccccc1)Cc1ccco1 (stereo not drawn)	12%	15µM*	-27%	-1%
O=C(c1cc2ccccc2o1)c1cccs1	-3%	?	0%	22µM*
COc1ccc(NC(=O)CSc2ccc3c4c(cccc24)C(=O)c2ccccc2-3)cc1	?	10µM*	?	4%
Cc1ccc2cccc(NC(=O)c3ccc(-c4cc(Cl)ccc4Cl)o3)c2n1	-2%	8%	-1%	-1%
Cc1ccc(NC(=O)Cn2c(=O)n(CCCCC(=O)NCc3ccc4c(c3)OCO4)c(=O)c3ccccc32)cc1	-1%	-5%	-10%	0%
COc1cccc(N=c2oc3ccc(OC)cc3cc2-c2nc3ccccc3[nH]2)c1	?	?	13µM*	14%
CC(=O)N1CCCc2cc(S(=O)(=O)Nc3ccc(OC(F)(F)F)cc3)ccc21	-1%	.	-14%	6%
COc1cc(OC)c2ccc(=O)oc2c1C(CCN1CCCC1)c1ccc2c(c1)OCO2 (stereo not drawn)	5%	11%	18µM*	1%
CCOC(=O)c1ccc(NC(=O)c2cc3c(n(-c4ccc(C)cc4)c2=O)CC(C)(C)CC3=O)cc1	2%	5%	10%	0%
Cc1ccccc1-c1cc(C(=O)Nc2sc(C(=O)OC(C)C)c(C)c2C#N)c2ccccc2n1	43%	2.6µM*	7.3µM*	2%
S=C(Nc1ccc(Nc2ccccc2)cc1)NC1CCCCCC1	-4%	18µM*	?	4%
O=C(COC(=O)C1(c2ccccc2F)CCCC1)NCc1cccs1	2%	21µM*	-11%	0%
COc1ccc(-c2ccc3oc(-c4ccc(OC)cc4)c(C#CCO)c3c2)cc1	-4%	8.2µM*	-15%	3%
COc1ccc(OC)c(-c2cc(C(=O)Nc3c(C)nn(Cc4ccccc4)c3C)no2)c1	2%	15µM*	-15%	3%
Cc1ccc(S(=O)(=O)N2C[C@@H]3[C@H]4CC[C@H](C4)[C@@H]3[C@@H](C)[C@@H]2c2cn(Cc3ccccc3)c3ncccc23)cc1	6%	21µM*	0%	3%
CCOc1cc(-c2cc(-c3ccc(C)o3)nc(N)c2C#N)ccc1O	14%	15µM*	?	5%
Cc1cccc(/C(N)=N/OC(=O)c2cccs2)c1	0%	?	-11%	14µM*
CCOc1cc(CNCCc2ccc(S(N)(=O)=O)cc2)ccc1OCc1ccc(Cl)cc1	2%	.	?	-2%
